Reference: publication PMC5540273 (PLoS ONE, 2017)

Experiments:
Settings in all cases: concentration: 1 μM,replicates: in singlicate; n = 1
RIOK1 = system: RIOK1
RIOK2 = system: RIOK2
RIOK3 = system: RIOK3
RIPK1 = system: RIPK1
RIPK2 = system: RIPK2
RIPK4 = system: RIPK4
RIPK5 = system: RIPK5
ROCK1 = system: ROCK1
ROCK2 = system: ROCK2
ROS1 = system: ROS1
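Note: KINOMEscan kinase panel screen.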

Structure (SMILES)	%Inh (RIOK1) [%]	%Inh (RIOK2) [%]	%Inh (RIOK3) [%]	%Inh (RIPK1) [%]	%Inh (RIPK2) [%]	%Inh (RIPK4) [%]	%Inh (RIPK5) [%]	%Inh (ROCK1) [%]	%Inh (ROCK2) [%]	%Inh (ROS1) [%]
CS(=O)(=O)Nc1ccc(-c2ccnc3[nH]ccc23)cc1 [GSK993273]	98.6	67	93.9	0	18	30	0	98.5	98.4	9
O=c1[nH]cc(-c2ccc(O)cc2)c2sc(-c3ccncc3)cc12 [GSK1033723]	1	14	6	26	16	0	5	10	18	0
Cn1cc(-c2cccc3c(N)c(C(N)=O)nnc23)cn1	36	52	60	3	3	37	17	11	20	6
N#Cc1cccc(C(=O)NC2CCN(c3ccnc(Nc4ccc(F)cc4)n3)C2)c1 (stereo not drawn) [GSK1379708]	24	0	0	0	0	6	0	0	0	13
FC(F)(F)c1cc(Br)cc(Nc2nccc(-c3cnn4ncccc34)n2)c1 [GW810578]	0	82	0	4	69	20	15	36	23	12
C[C@@H]1CCN(C(=O)N2CCCC2)C[C@@H]1N(C)c1ncnc2[nH]ccc12	0	0	2	0	0	13	24	43	67	23
COc1cc2nccc(Nc3ccc(Oc4ccccc4)cc3)c2cc1OC.Cl [GI261656]	11	0	4	6	98.3	3	50	16	29	27
Cl.c1ccc(Oc2ccc(Nc3ccnc4cc(-c5ccc(CN6CCNCC6)o5)ccc34)cc2)nc1 [GW567142]	0	0	0	0	95.5	0	4	5	32	0
CC(C)S(=O)(=O)N1CCN(Cc2ccc3c(c2)nc(NC(=O)c2ccsc2)n3C[C@H](O)c2ccccc2)CC1 [GW635815]	36	33	25	20	4	7	0	66	63	20
CN1CCN(CCCNc2nccc(-c3c(-c4ccc(F)cc4)nn4cc(C(N)=O)ccc34)n2)CC1 [GW622475]	46	27	36	10	85	28	0	0	20	4
Cc1nnc(-c2ccc3occ(-c4ccc(S(C)=O)cc4)c3n2)o1 (stereo not drawn)	0	0	7	0	0	0	0	0	0	0
COc1cccc(OC)c1C(=O)Nc1cccc(-c2nn3ccccc3c2-c2ccnc(Nc3cccc(F)c3)n2)c1 [GSK361065]	43	2	19	17	38	9	32	0	14	4
C[C@@H]1CNc2c(sc3ccc4nc(-c5ccc(O)cc5)ccc4c23)C(=O)N1	0	18	3	0	27	3	27	65	51	0
OCCn1cc(-c2cnc3nnn(Cc4ccc5ncccc5c4)c3n2)cn1	0	0	19	0	0	0	0	0	0	0
CC(C)c1nc(-c2cccc(NS(=O)(=O)c3ccccc3)c2)c(-c2ccnc(Nc3ccc4c(c3)CN(C)CC4)n2)s1 [GSK1649598]	18	0	24	0	98.7	36	8	0	0	0
COc1cccc(CNC(=O)NC2CCN(c3ccnc(Nc4cc(OC)c(OC)c(OC)c4)n3)C2)c1 (stereo not drawn) [GSK1379765]	63	0	56	17	0	40	5	67	76	48
CN1CCN(CCNc2nc3cc(Oc4ccc(NC(=O)Nc5cc(C(F)(F)F)ccc5F)cc4)ccc3[nH]2)CC1.Cl.Cl [GW768504]	0	0	8	2	1	0	3	48	0	16
O=C1NCCc2[nH]c(-c3ccncc3)cc21	35	20	30	4	4	56	24	97.9	95.4	21
CSc1nccc(-c2c(-c3ccc(F)cc3)ncn2CCCN2CCOCC2)n1.Cl [SB-217146]	0	0	0	0	0	3	33	40	10	0
COc1cc2c(Nc3ccc(NC(=O)c4ccccc4)cc3)ncnc2cc1OCCCN1CCOCC1 [GSK301329]	26	14	21	0	55	0	2	1	0	3
Cn1ccc2ncnc(Oc3ccc(NC(=O)Nc4cccc(C(F)(F)F)c4)c(Cl)c3)c21	6	2	41	6	43	0	11	0	26	12
Cc1ccc(CC(=O)N2CCc3cc(-c4cn(C)c5ncnc(N)c45)ccc32)cc1 [GSK2634758]	25	0	0	100	76	0	62	0	21	9
CN(c1ccccc1CNc1nc(Nc2ccc3c(c2)CC(=O)N3)ncc1C(F)(F)F)S(C)(=O)=O	41	0	61	0	0	0	27	0	0	96.5
COc1cccc(C2=C(Nc3cccc(Cl)c3)C(=O)NC2=O)c1 [SB-341556]	41	14	1	0	0	4	16	0	0	0
O=C(NOCC1CC1)c1cc(Br)c(F)c(F)c1Nc1ccc(I)cc1Cl	0	0	0	0	0	0	0	0	0	0
Cn1ccc2ncnc(Oc3ccc(NC(=O)Nc4cccc(C(F)(F)F)c4)c(F)c3)c21	0	0	23	23	52	0	0	0	0	53
CS(=O)c1ccc(-c2coc3ccc(-c4n[nH]c(=O)o4)cc23)cc1 (stereo not drawn)	15	37	0	0	0	0	0	32	0	0
O=C(Nc1ccc(Oc2ccc3nc(NC(=O)C4CC4)cn3n2)c(F)c1)c1cccn(-c2ccccc2)c1=O	13	0	31	80	4	0	0	0	0	0
O=C(Nc1cccc(C(F)(F)F)c1)c1cccc(Oc2ccc3nccn3n2)c1	0	0	15	1	0	17	7	33	22	6
O=C(Nc1cccc(Oc2ccc3nccn3n2)c1)Nc1cccc(C(F)(F)F)c1	0	0	0	5	12	0	0	3	0	0
